# According to PubChem BioAssay (NCATS):
# “And” between values parts separate entries of the source, which are not always exact repeats. Equal entries are not always repeated. Unmarked numbers belong to inactive results. This is one part of the list. Where a call stands in place of a potency, no number is given. The source made the active and inactive calls. Unless noted, calls follow the shape of the dose curve; as a rule, active = well fitted curve in the direction sought with a large enough effect; inconclusive = small, poorly fitted or top-dose-only effect, or another doubt; inactive = no such curve, though single readings can be large; an effect the other way counts as inactive or inconclusive.
# What was measured:
# [1] = target: Bile acid receptor (Homo sapiens) (UniProt Q96RI1); test: qHTS assay for small molecule antagonists of farnesoid X receptor signaling (AID 588526; calls by dose curve)
# Method in brief: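 Antagonist mode: titrated compounds tested against chenodeoxycholic acid stimulation (normalized to 50 uM CDCA and DMSO) in GeneBLAzer HEK293T cells for 16 h. Beta-lactamase read by CCF4 fluorescence; IC50 from Hill fits.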
# [2] = target: Estrogen receptor (Homo sapiens) (UniProt P03372); test: qHTS assay for small molecule antagonists of estrogen receptor alpha signaling (AID 588513; active = well fitted curve in the direction sought with a large enough effect in the signal ratio, with a control signal flat, not every such curve was filed as active; inconclusive = small, poorly fitted or top-dose-only effect, or effect the other way, or a change in a side signal; inactive = no such curve, though single readings can be large or run the other way; the % refers to the signal ratio; also: potency is read from the fitted curve at half-maximal effect)
# Method in brief: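 ER-alpha-UAS-bla GripTite HEK 293 cells in medium with 2% charcoal/dextran-treated FBS were preincubated 4 h at 37 C, dosed with compound (1:2 titration), stimulated with 0.5nM 17-beta-estradiol for 18 h, then read by CCF4 beta-lactamase fluorescence.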
# [3] = target: Androgen receptor (Homo sapiens) (UniProt P10275); test: qHTS assay for small molecule agonists of androgen receptor signaling (AID 588515; active = well fitted curve in the direction sought with a large enough effect in the signal ratio, with a control signal flat; inconclusive = small, poorly fitted or top-dose-only effect, or effect the other way, or a change in a side signal; inactive = no such curve, though single readings can be large or run the other way; the % refers to the signal ratio); settings: AR-UAS-bla HEK293, beta-lactamase ratio, agonist 16 h; stronger effect = higher value
# Method in brief: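 EC50 and efficacy came from Hill fits of titrations (up to 92 uM) normalized to 30 nM R1881 as 100% and DMSO as 0%. Compound exposure was 16 h at 37 C on AR-UAS-bla HEK293 cells, with a 405/460/530 nm CCF4 fluorescence read.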
# [4] = target: Androgen receptor (Homo sapiens) (UniProt P10275); test: qHTS assay for small molecule antagonists of androgen receptor signaling (AID 588516; active = well fitted curve in the direction sought with a large enough effect in the signal ratio, with a control signal flat, not every such curve was filed as active; inconclusive = small, poorly fitted or top-dose-only effect, or effect the other way, or a change in a side signal; inactive = no such curve, though single readings can be large or run the other way; the % refers to the signal ratio)
# Method in brief: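 AR-UAS-bla-GripTite HEK 293 cells (2000/well, 5 h at 37 C) received compound titrations, then R1881 at 10 nM final; after 16 h at 37 C, CCF4 dye 2 h RT, beta-lactamase fluorescence read; IC50 from Hill fits.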
# [5] = qHTS assay to identify small molecules that stimulate interleukin-8 (IL-8) secretion (AID 651758; active = well fitted activation curve with a large enough effect in the signal ratio; inconclusive = small, poorly fitted or top-dose-only effect, or effect the other way, or a change in a side signal; the % refers to the signal ratio)
# Method in brief: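 THP-1 cells (2000/well) exposed to compound 16 h at 37 C; secreted IL-8 then detected by HTRF with cryptate- and XL665-labelled anti-IL-8 antibody pair after 1-3 h at room temperature.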
# [6] = target: Cytochrome P450 3A4 (Homo sapiens) (UniProt P08684); test: qHTS Assay for Activators of Cytochrome P450 3A4 (AID 885); also: nearly all actives have a fitted effect of over 65% in size
# Method in brief: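 20nM CYP3A4 + 25uM Luciferin-PPXE (=KM), 200mM KPO4; cpd 10 min RT; NADPH regen, 60 min RT; stop w/ detection buffer, 20 min; luminescence. Normalized to 57 uM ketoconazole.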
# [7] = Confirmation and Secondary Assay for Modulators of Hemoglobin Beta Chain Splicing at IVS2 654 locus (AID 910);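 also: HeLa cells stably carrying EGFP split by mutant beta-globin IVS2-654 intron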
# Method in brief: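 HeLa cells stably expressing EGFP interrupted by β-globin IVS2-654 intron, seeded overnight in Opti-MEM/2% FCS, then treated 2 days at 37 °C. Restored splicing read as total peak GFP intensity per well by laser scanning cytometry (488 nm excitation, 500–520 nm emission); 500 nM antisense PNA as control.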
# [8] = Confirmation and Secondary Assay for Modulators of Hemoglobin Beta Chain Splicing at IVS2 705 locus (AID 930);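 also: HeLa cells stably expressing the EGFP-705 splicing reporter; series mostly up to about 46 µM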
# Method in brief: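 HeLa cells stably carrying EGFP interrupted by mutant beta-globin IVS2-705 intron (CMV-driven) were seeded at 500 cells/well, treated next day with compound for 2 days at 37C; corrected splicing restores EGFP, read as total peak GFP intensity per well.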
# [9] = target: Ubiquitin carboxyl-terminal hydrolase 1 (Homo sapiens) (UniProt O94782); test: Inhibitors of USP1/UAF1: Pilot qHTS (AID 504865);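 also: rhodamine fluorescence freed from ubiquitin-rhodamine substrate followed over time; top concentration of the series differs between compounds; nearly all actives have a fitted effect of over 35% in size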
# Method in brief: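 USP1/UAF1 complex (1nM) preincubated with compound 15 min at room temperature, then Ub-Rho substrate (150nM final) added. Fluorescence read kinetically at 480/540 nm, 6 reads every 60 seconds. Buffer: 50mM HEPES pH 7.8, 0.5mM EDTA, 0.1 mg/ml BSA, 1mM TCEP, 0.01% Tween-20.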
# [10] = tested on: HIV-1 nucleocapsid protein NCp7 (binding to TG oligonucleotide); test: HIV Nucleocapsid (AID 346; call rule not given here;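 also: potency is read from the fitted curve at half-maximal effect; potency is for inhibitors that block NC binding and lower polarization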); settings: HIV-1 NC / fluorescein-TGTGTGTG probe, fluorescence polarization
# Method in brief: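 HIV-1 NC (100 nM) binding to fluorescein-labelled ssDNA TG4xF (10 nM) in Hepes pH 7.5, 250mM NaCl, 1uM ZnCl2, TCEP and 2-mercaptoethanol; compounds pin-transferred, 1 hr room temperature, fluorescence polarization read on CCD imager.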
# [11] = target: Endonuclease 4 (Escherichia coli (strain K12)) (UniProt P0A6C1); test: Counterscreen for APE1 Inhibitors: qHTS Assay for Inhibitors of Endonuclease IV (AID 2565); also: potency is read from the fitted curve at half-maximal effect
# Method in brief: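 Cleavage of a quenched abasic-site DNA duplex (50 nM, 5'-TAMRA, 3'-BHQ-2) by 2 nM enzyme is followed as fluorescence increase. Compounds are preincubated with enzyme 15 min at room temperature before substrate addition.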
# [12] = target: DNA repair nuclease/redox regulator APEX1 (Homo sapiens) (UniProt P27695); test: Confirmation qHTS Assay for Inhibitors of the Human Apurinic/apyrimidinic Endonuclease 1 (APE1) (AID 2572); settings: purified APE1, fluorogenic abasic-site DNA cleavage; also: potency is read from the fitted curve at half-maximal effect; nearly all actives have a fitted effect of over 30% in size
# Method in brief: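 Readout: kinetic fluorescence (Ex 525, Em 598 nm) from APE1 incision of a 5'-TAMRA, 3'-BHQ-2 duplex containing a THF abasic site at 50 nM final. Compound preincubation 15 min, room temperature.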
# [13] = target: Tyrosyl-DNA phosphodiesterase 1 (Homo sapiens) (UniProt Q9NUW8); test: Confirmation Assay for Inhibitors of Tyrosyl-DNA Phosphodiesterase (TDP1) (AID 489007); settings: recombinant human TDP1 enzymatic activity, dose-response; also: potency is read from the fitted curve at half-maximal effect; nearly all actives have a fitted effect of over 40% in size
# Method in brief: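 Recombinant E. coli-expressed Tdp1 (1 nM final) was preincubated with compounds 15 min at room temperature, then reacted 5 min with 15 nM 5'-biotin/3'-phosphotyrosine-FITC DNA substrate; cleavage read as loss of AlphaScreen signal (10 ug/ml beads, 10 min).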
# Cytochrome P450 3A4 (Homo sapiens), sequence (P08684 whole entry, looked up): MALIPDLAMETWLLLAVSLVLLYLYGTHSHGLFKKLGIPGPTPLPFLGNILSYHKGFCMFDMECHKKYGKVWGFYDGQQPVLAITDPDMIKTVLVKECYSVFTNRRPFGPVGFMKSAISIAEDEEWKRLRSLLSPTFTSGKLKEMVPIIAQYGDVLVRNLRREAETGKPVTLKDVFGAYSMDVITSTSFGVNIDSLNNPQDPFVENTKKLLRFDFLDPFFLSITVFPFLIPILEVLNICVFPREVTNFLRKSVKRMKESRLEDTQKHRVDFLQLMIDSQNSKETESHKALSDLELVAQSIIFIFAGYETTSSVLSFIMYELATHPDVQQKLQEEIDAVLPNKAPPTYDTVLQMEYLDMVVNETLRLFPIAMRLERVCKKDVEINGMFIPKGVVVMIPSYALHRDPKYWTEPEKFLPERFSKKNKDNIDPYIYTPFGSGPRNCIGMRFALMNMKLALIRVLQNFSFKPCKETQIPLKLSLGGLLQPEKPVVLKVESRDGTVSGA
# Estrogen receptor (Homo sapiens), sequence (P03372 whole entry, looked up): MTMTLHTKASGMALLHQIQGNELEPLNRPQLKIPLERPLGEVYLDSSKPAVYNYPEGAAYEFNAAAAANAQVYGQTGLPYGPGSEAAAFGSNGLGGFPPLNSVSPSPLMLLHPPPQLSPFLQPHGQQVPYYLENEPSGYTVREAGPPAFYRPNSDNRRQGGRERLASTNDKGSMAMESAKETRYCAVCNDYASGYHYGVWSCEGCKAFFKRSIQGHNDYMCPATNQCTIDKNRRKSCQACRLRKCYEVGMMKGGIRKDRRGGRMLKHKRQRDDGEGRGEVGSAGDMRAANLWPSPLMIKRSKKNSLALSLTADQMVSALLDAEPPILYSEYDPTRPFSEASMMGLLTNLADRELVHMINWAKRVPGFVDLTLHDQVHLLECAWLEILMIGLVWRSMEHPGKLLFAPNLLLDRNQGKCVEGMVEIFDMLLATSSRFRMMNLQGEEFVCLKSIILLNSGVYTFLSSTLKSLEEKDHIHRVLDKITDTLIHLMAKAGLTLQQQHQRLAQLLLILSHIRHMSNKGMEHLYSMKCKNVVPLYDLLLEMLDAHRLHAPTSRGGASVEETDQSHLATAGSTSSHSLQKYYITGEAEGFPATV
# Bile acid receptor (Homo sapiens), sequence (Q96RI1 whole entry, looked up): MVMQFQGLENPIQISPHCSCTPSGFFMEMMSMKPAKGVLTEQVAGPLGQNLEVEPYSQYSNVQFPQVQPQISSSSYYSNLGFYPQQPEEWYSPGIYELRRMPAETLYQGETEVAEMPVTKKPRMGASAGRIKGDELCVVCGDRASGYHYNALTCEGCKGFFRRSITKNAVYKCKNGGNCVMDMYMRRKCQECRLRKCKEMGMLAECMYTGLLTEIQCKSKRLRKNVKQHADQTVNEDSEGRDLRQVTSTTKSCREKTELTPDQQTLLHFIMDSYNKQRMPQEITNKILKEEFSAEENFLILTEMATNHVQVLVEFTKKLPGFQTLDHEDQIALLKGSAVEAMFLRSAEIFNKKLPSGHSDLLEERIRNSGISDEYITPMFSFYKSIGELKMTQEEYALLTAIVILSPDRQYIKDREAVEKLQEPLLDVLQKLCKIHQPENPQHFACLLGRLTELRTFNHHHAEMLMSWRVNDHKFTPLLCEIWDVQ
# Androgen receptor (Homo sapiens), sequence (P10275 whole entry, looked up): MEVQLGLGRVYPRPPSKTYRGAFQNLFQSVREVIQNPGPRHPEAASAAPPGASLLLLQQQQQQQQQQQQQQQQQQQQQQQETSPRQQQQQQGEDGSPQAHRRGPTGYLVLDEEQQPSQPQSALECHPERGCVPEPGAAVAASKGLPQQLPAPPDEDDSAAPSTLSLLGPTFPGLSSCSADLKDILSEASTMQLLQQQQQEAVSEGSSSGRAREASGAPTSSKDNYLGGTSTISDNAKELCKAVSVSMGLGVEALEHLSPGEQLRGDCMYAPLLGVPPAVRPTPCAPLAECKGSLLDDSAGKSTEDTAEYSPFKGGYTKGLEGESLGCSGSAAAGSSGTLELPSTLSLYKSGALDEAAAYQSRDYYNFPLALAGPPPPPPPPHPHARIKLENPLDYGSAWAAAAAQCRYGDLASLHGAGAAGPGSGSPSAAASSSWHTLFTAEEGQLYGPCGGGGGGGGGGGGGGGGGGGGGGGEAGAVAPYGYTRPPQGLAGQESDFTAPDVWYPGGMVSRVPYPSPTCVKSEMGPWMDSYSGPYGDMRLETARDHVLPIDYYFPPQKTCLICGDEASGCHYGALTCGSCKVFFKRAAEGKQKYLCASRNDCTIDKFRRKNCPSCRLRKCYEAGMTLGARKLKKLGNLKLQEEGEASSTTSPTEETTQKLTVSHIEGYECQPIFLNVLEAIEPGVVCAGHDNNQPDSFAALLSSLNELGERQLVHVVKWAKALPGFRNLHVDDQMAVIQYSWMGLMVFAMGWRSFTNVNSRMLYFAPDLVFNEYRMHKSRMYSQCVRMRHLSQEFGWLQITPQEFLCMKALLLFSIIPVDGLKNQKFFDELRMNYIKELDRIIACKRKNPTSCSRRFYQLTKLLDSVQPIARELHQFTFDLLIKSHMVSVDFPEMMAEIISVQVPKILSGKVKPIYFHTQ
# Ubiquitin carboxyl-terminal hydrolase 1 (Homo sapiens), sequence (O94782 whole entry, looked up): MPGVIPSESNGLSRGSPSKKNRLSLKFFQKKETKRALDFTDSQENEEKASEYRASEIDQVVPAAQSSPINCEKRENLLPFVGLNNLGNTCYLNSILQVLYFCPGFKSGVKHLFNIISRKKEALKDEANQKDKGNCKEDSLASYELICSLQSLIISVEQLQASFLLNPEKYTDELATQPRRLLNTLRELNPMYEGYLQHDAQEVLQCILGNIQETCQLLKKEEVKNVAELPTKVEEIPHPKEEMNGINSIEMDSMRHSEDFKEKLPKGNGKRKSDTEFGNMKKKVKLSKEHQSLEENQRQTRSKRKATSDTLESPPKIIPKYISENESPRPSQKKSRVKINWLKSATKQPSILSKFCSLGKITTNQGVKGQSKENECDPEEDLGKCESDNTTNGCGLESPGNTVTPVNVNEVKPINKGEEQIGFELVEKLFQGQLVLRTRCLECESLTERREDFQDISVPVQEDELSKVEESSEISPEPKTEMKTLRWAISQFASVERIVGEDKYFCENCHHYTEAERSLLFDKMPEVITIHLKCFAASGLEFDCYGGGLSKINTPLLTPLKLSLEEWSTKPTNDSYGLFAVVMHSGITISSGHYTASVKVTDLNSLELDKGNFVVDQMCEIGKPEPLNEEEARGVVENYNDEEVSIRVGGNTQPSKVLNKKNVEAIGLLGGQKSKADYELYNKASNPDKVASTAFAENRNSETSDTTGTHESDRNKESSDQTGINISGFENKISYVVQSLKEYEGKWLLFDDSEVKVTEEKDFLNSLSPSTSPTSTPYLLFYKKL
# Tyrosyl-DNA phosphodiesterase 1 (Homo sapiens), sequence (Q9NUW8 whole entry, looked up): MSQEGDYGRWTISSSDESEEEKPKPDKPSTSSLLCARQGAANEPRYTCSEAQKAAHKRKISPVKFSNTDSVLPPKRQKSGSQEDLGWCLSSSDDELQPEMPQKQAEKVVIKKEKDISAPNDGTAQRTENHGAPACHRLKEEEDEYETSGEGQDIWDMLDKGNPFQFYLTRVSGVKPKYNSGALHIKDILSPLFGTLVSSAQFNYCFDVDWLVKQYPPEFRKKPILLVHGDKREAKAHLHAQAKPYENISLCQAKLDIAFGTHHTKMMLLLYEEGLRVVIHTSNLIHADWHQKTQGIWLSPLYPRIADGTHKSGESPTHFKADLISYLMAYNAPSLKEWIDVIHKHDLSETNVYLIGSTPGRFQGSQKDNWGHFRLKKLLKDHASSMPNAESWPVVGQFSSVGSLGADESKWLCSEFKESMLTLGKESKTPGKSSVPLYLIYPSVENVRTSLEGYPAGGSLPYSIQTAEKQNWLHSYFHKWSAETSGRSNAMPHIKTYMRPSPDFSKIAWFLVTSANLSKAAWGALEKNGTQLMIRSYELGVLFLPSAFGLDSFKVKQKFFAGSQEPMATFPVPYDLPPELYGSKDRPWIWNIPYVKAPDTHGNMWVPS
# DNA repair nuclease/redox regulator APEX1 (Homo sapiens), sequence (P27695 whole entry, looked up): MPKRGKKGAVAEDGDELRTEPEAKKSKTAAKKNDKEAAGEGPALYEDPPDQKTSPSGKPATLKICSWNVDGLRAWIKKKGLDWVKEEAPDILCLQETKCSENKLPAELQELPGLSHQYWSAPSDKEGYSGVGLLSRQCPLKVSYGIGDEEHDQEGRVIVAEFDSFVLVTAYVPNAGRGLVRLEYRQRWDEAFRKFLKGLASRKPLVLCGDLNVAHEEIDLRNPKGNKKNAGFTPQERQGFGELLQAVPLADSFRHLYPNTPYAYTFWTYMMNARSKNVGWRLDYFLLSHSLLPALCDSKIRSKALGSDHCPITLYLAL
compound,measurement,setting,value
O=[N+]([O-])/C=C/c1ccccc1,outcome,[1],inactive
N#CC(Cl)(Cl)Cl,Potency,[2],inactive
same,activation,[3],-3.49%
same,outcome,[4],inactive
same,outcome,[1],inactive
Cc1cc(Cl)ccc1O,outcome,[1],inactive
same,Potency,[5],inactive
Nc1c(Br)cc([N+](=O)[O-])cc1[N+](=O)[O-],Potency,[6],inactive
same,Potency,[2],inactive
same,activation,[3],-3.78%
same,outcome,[1],inactive
CCCC[N+](=O)[O-],outcome,[1],inactive
COP(=S)(OC)SCn1nnc2ccccc2c1=O,Potency,[6],inactive
same,outcome,[7],inactive
same,outcome,[8],inactive
same,Potency,[9],inactive
same,Potency,[2],31.6 µM [inconclusive] (active)
same,activation,[3],-9.55% and -1.17%
Cc1cc(N=Nc2ccccc2C)ccc1N,Potency,[6],inactive
same,activation,[3],-4.45%
same,outcome,[4],inactive
same,outcome,[1],inactive
same,Potency,[5],inactive
Cc1cc(C)cc(OP(=O)(Oc2cc(C)cc(C)c2)Oc2cc(C)cc(C)c2)c1,Potency,[6],inactive
Clc1cccc(Cl)c1,Potency,[5],inactive
Oc1c(Cl)c(Cl)cc(Cl)c1Cl,activation,[3],-20.1%
Nc1ccc(Cc2ccc(N)c(Cl)c2)cc1Cl,Potency,[6],inactive
Brc1ccc(Oc2ccc(Br)cc2Br)c(Br)c1,Potency,[2],inactive
Cc1ccc(OP(=O)(Oc2ccc(C)cc2)Oc2ccc(C)cc2)cc1,Potency,[6],inactive
O=[N+]([O-])c1ccc(O)c([N+](=O)[O-])c1,outcome,[7],inactive
same,outcome,[8],inactive
same,Potency,[9],inactive
same,outcome,[4],inactive
same,Potency,[5],inactive
O=C(c1ccco1)N1CCC2(CCCN(Cc3ccccc3)C2)CC1,Potency,[10],> 20 µM
CS(=O)(=O)N1CCC2(CCN(Cc3nccs3)CC2)CC1,Potency,[10],> 20 µM
O=C(Nc1cccc(F)c1)N1CCCC2(CCN(C(=O)c3ccco3)CC2)C1,Potency,[10],> 20 µM
CN(C)c1ncnc2ccc(-c3ccoc3)cc12,Potency,[10],> 20 µM
COc1ccccc1CNc1ccnc(-c2cccnc2)n1,Potency,[10],> 20 µM
Oc1cc(Cl)c(Cl)c(Cl)c1,Potency,[6],inactive
CCNc1ncc2nc(-c3ccccc3)c(=O)n(CCOC)c2n1,Potency,[10],> 20 µM
O=C(O)c1cc[c]([Sb](=[O])([OH])[OH])cc1[N+](=O)[O-],Potency,[11],10 µM (active)
same,Potency,[12],0.0562 µM (active)
same,Potency,[13],2 µM (active)
COc1cccc(Cn2c(=O)c(-c3cccc(F)c3)nc3cncnc32)c1,Potency,[10],> 20 µM
